This is part of a sample that, as a whole, favours compounds with a hit. Of some 79,000 tested, about 15% had one in any assay. The source made the active and inactive calls. Rule as the data show it: active = growth inhibition above about 70%; inactive = the rest.
What was measured:
[1] = NCI Yeast Anticancer Drug Screen. Data for the wt1 strain (AID 149);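 also: 0% = growth of vehicle-treated wt1 cultures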; details: S. cerevisiae wt1 strain (SPY 50644) growth inhibition, hits give high values
Summary of the method: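 wt1 yeast, compound-treated; % growth inhibition vs vehicle control.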

[2] = NCI Yeast Anticancer Drug Screen. Data for the rad50EPP+ strain (AID 151);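 also: 0% = growth of vehicle-treated control cultures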; details: S. cerevisiae rad50 mutant strain, hits give high values
Summary of the method: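 Measured: growth inhibition of rad50EPP+ yeast. Reference: vehicle-treated controls. Screen uses strains with defined genetic alterations in DNA damage repair or cell cycle control.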

[3] = NCI Yeast Anticancer Drug Screen. Data for the mgt1 strain (AID 153); details: S. cerevisiae mgt1 mutant growth inhibition, hits give high values
Summary of the method: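 Compounds were applied to mgt1 mutant yeast, and growth was then compared against vehicle-treated control cultures to give percent inhibition.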

[4] = NCI Yeast Anticancer Drug Screen. Data for the rad50 strain (AID 155);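 also: 0% = growth of vehicle-only cultures of the same strain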; details: S. cerevisiae rad50 strain growth inhibition, hits give high values
Summary of the method: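 Genetically altered yeast (DNA repair pathway); compound treatment; growth inhibition vs vehicle ctrl.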

[5] = NCI Yeast Anticancer Drug Screen. Data for the mec2-1 strain (AID 157); details: S. cerevisiae mec2-1 strain, hits give high values
Summary of the method: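 Compounds were applied to mec2-1 yeast cells. Their growth was then compared with that of vehicle-treated cultures to give growth inhibition.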

[6] = NCI Yeast Anticancer Drug Screen. Data for the rad14 strain (AID 159);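 also: 0% = growth of vehicle-treated control cultures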; details: S. cerevisiae rad14 strain growth inhibition, hits give high values
Summary of the method: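 Test compounds were applied to a repair-deficient yeast strain. Its growth was then compared with that of cultures given vehicle alone, and inhibition was expressed relative to those controls.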

[7] = NCI Yeast Anticancer Drug Screen. Data for the sgs1 mgt1 strain (AID 161);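 also: 0% = growth of cultures given vehicle only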; details: S. cerevisiae sgs1 mgt1 strain, hits give high values
Summary of the method: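 Growth of a repair-deficient yeast mutant was monitored after compound treatment and expressed as inhibition relative to vehicle-treated cultures.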

[8] = NCI Yeast Anticancer Drug Screen. Data for the CLN2oe strain (AID 163);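 also: 0% = growth of vehicle-only control cultures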; details: S. cerevisiae CLN2oe strain, hits give high values
Summary of the method: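 Cells of an engineered yeast line with disturbed cell-cycle regulation are treated with compound. Inhibition of growth is then calculated relative to the vehicle-treated reference.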

[9] = NCI Yeast Anticancer Drug Screen. Data for the cln2 rad14 strain (AID 165);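 also: 0% = growth equal to vehicle treated cultures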; details: S. cerevisiae cln2 rad14 strain, hits give high values
Summary of the method: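 Strain: cln2 rad14 yeast, altered in cell cycle control and DNA damage repair. Read-out: growth inhibition vs vehicle.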

[10] = NCI Yeast Anticancer Drug Screen. Data for the bub3 strain (AID 167); details: S. cerevisiae bub3 mutant strain, hits give high values
Summary of the method: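 Yeast carrying a defined mutation is treated with each compound, and growth is compared with that of vehicle-exposed cells to give inhibition.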

[11] = NCI Yeast Anticancer Drug Screen. Data for the wt2 strain (AID 169);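 also: 0% = growth of vehicle-treated yeast cultures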; details: S. cerevisiae wt2 strain growth inhibition, hits give high values
Summary of the method: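 Growth of compound-treated yeast is measured and expressed as inhibition relative to vehicle-only controls.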

[12] = NCI Yeast Anticancer Drug Screen. Data for the mlh1 strain (AID 171);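 also: 0% = growth of vehicle-treated control cultures of the same strain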; details: S. cerevisiae mlh1 strain growth inhibition, hits give high values
Summary of the method: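 Test agents were incubated with yeast bearing a defined DNA damage repair or cell cycle control alteration; values are growth inhibition normalised to vehicle-treated cultures.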

[13] = NCI Yeast Anticancer Drug Screen. Data for the sgs1 strain (AID 173);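 also: 0% = growth of vehicle-only control cultures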; details: S. cerevisiae sgs1 mutant, hits give high values
Summary of the method: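 Strain with an altered DNA repair or cell cycle pathway exposed to compound. Growth then measured. Value = inhibition versus vehicle control.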

[14] = NCI Yeast Anticancer Drug Screen. Data for the mlh1 rad18 strain (AID 175); details: S. cerevisiae mlh1 rad18 strain growth inhibition, hits give high values
Summary of the method: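 A repair-deficient yeast strain is exposed to test compound, and growth is scored relative to vehicle-treated controls.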

[15] = NCI Yeast Anticancer Drug Screen. Data for the rad18 strain (AID 177); details: S. cerevisiae rad18 mutant growth inhibition, hits give high values
Summary of the method: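 DNA-repair-defective yeast; compound treatment; growth inhibition scored against vehicle.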

[16] = at 5.0 µM (retest, dose inferred, filed as 0.5)
[17] = at 50.0 µM (retest, dose inferred, filed as 5.0)

Measured: growth inhibition

CCCCCCCCCCCC1N=C(N)NC(CCCO)=C1C(=O)OC (stereo unspecified)
inactive: [1]; at 1.2 µM 15% | [2]; at 1.2 µM 32% | [3]; at 1.2 µM 46% | [4]; at 1.2 µM 28% | [4]; [16] 28% | [5]; at 1.2 µM 12% | [5]; [16] 7% | [7]; [16] 65% | [8]; at 1.2 µM 16% | [9]; [16] 21% | [10]; at 1.2 µM 11% | [10]; [16] 6% | [11]; at 1.2 µM 16% | [12]; at 1.2 µM 6% | [13]; at 1.2 µM 48% | [14]; [16] 53% | [15]; at 1.2 µM 67%
active: [1]; at 3.7 µM 99% | [1]; at 11.0 µM 99% | [1]; at 33.0 µM 99% | [1]; at 100.0 µM 99% | [2]; at 3.7 µM 81% | [2]; at 11.0 µM 99% | [2]; at 33.0 µM 99% | [2]; at 100.0 µM 98% | [3]; at 3.7 µM 99% | [3]; at 11.0 µM 100% | [3]; at 33.0 µM 99% | [3]; at 100.0 µM 99% | [4]; at 3.7 µM 99% | [4]; at 11.0 µM 99% | [4]; at 33.0 µM 99% | [4]; [17] 100% | [4]; at 50.0 µM 89.2% | [4]; at 100.0 µM 99% | [5]; at 3.7 µM 99% | [5]; at 11.0 µM 99% | [5]; at 33.0 µM 99% | [5]; [17] 99% | [5]; at 50.0 µM 91.8% | [5]; at 100.0 µM 99% | [6]; at 1.2 µM 72% | [6]; at 3.7 µM 99% | [6]; at 11.0 µM 99% | [6]; at 33.0 µM 99% | [6]; at 100.0 µM 99% | [7]; [17] 99% | [7]; at 50.0 µM 88.4% | [8]; at 3.7 µM 99% | [8]; at 11.0 µM 99% | [8]; at 33.0 µM 99% | [8]; at 100.0 µM 99% | [9]; [17] 100% | [9]; at 50.0 µM 90.8% | [10]; at 3.7 µM 99% | [10]; at 11.0 µM 99% | [10]; at 33.0 µM 98% | [10]; [17] 99% | [10]; at 50.0 µM 91.5% | [10]; at 100.0 µM 98% | [11]; at 3.7 µM 99% | [11]; at 11.0 µM 99% | [11]; at 33.0 µM 99% | [11]; at 100.0 µM 99% | [12]; at 3.7 µM 99% | [12]; at 11.0 µM 99% | [12]; at 33.0 µM 99% | [12]; at 100.0 µM 98% | [13]; at 3.7 µM 99% | [13]; at 11.0 µM 99% | [13]; at 33.0 µM 99% | [13]; at 100.0 µM 99% | [14]; [17] 99% | [14]; at 50.0 µM 85.5% | [15]; at 3.7 µM 99% | [15]; at 11.0 µM 99% | [15]; at 33.0 µM 99% | [15]; at 100.0 µM 98%

O/N=C\c1c(O)ccc2ccccc12
active: [2]; at 100.0 µM 74% | [4]; [17] 74% | [4]; at 100.0 µM 71% | [6]; at 100.0 µM 75% | [7]; [17] 74% | [7]; at 50.0 µM 78.8% | [10]; [17] 88% | [10]; at 50.0 µM 75% | [13]; at 100.0 µM 80% | [14]; [17] 89% | [14]; at 50.0 µM 73.2%
inactive: [1]; at 1.2 µM -2% | [1]; at 3.7 µM -5% | [1]; at 11.0 µM 0% | [1]; at 33.0 µM 5% | [1]; at 100.0 µM 22% | [2]; at 1.2 µM 2% | [2]; at 3.7 µM 10% | [2]; at 11.0 µM 19% | [2]; at 33.0 µM 54% | [3]; at 1.2 µM -4% | [3]; at 3.7 µM 1% | [3]; at 11.0 µM 1% | [3]; at 33.0 µM 7% | [3]; at 100.0 µM 52% | [4]; at 1.2 µM 1% | [4]; at 3.7 µM 3% | [4]; [16] -11% | [4]; at 11.0 µM 10% | [4]; at 33.0 µM 42% | [4]; at 50.0 µM 63% | [5]; at 1.2 µM -1% | [5]; at 3.7 µM 0% | [5]; [16] -2% | [5]; at 11.0 µM 2% | [5]; at 33.0 µM 12% | [5]; [17] 20% | [5]; at 50.0 µM 47.4% | [5]; at 100.0 µM 33% | [6]; at 1.2 µM -1% | [6]; at 3.7 µM 0% | [6]; at 11.0 µM 7% | [6]; at 33.0 µM 39% | [7]; [16] -6% | [8]; at 1.2 µM -6% | [8]; at 3.7 µM -6% | [8]; at 11.0 µM -5% | [8]; at 33.0 µM 3% | [8]; at 100.0 µM 28% | [9]; [16] -4% | [9]; [17] 21% | [9]; at 50.0 µM 10.3% | [10]; at 1.2 µM -4% | [10]; at 3.7 µM 0% | [10]; [16] 19% | [10]; at 11.0 µM 2% | [10]; at 33.0 µM 11% | [10]; at 100.0 µM 27% | [11]; at 1.2 µM -4% | [11]; at 3.7 µM -2% | [11]; at 11.0 µM -7% | [11]; at 33.0 µM 1% | [11]; at 100.0 µM 55% | [12]; at 1.2 µM -3% | [12]; at 3.7 µM -1% | [12]; at 11.0 µM 4% | [12]; at 33.0 µM 22% | [12]; at 100.0 µM 65% | [13]; at 1.2 µM 10% | [13]; at 3.7 µM 30% | [13]; at 11.0 µM -5% | [13]; at 33.0 µM 41% | [14]; [16] 3% | [15]; at 1.2 µM -3% | [15]; at 3.7 µM 0% | [15]; at 11.0 µM 6% | [15]; at 33.0 µM 30% | [15]; at 100.0 µM 69%

From PubChem BioAssay (NCI)
